An excerpt weighted towards active compounds, which were near 2.3% of everything screened.
VDR inhibitor: vitamin D3 receptor (human) inhibition. VDR-SRC2-3 peptide fluorescence polarization, 2 h. Potency, µM, inactives show max response, negative = inhibition, usual class: inhibitors. hit rate 0.93% among 400,000; also: potency is read from the fitted curve at half-maximal effect; % is scaled to controls: 0 for no effect and ±100 for the full control effect
Target sequence (P11473 whole entry, looked up): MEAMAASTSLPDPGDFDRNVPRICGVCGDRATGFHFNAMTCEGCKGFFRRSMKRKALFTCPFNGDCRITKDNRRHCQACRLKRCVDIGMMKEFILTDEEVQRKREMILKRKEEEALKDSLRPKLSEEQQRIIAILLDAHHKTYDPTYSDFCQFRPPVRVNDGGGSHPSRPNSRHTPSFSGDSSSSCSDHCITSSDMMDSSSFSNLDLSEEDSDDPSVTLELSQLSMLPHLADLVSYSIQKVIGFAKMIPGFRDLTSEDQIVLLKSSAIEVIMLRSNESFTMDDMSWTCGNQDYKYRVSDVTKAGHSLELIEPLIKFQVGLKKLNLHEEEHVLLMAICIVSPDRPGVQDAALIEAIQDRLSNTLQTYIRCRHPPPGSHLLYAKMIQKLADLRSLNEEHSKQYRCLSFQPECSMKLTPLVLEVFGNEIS
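Inhibition of the VDR/SRC2-3 peptide interaction is quantified by fluorescence polarization. Compounds (23 nl, pintool) incubate with the reagents for 2 hours at ambient room temperature.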
RGS12 GoLoco inh: blocks human Gai1 binding to RGS12 GoLoco peptide, red readout | Gai1:RGS12 GoLoco peptide FP, rhodamine, 10 min | P63096 | AID 880 | hit rate 0.44% among 230,000 | Potency, µM (series often up to 61.6 µM), for the others: at the highest dose activity, negative = inhibition, most hits filed as inhibitors; active = well fitted inhibition curve with a large enough effect, not every such curve was filed as active; inactive = no such curve, though single readings can be large or run the other way; also: potency is read from the fitted curve at half-maximal effect; % is scaled to controls: 0 for no effect and ±100 for the full control effect; nearly all actives have a fitted effect of over 30% in size
Coupling enz: inhibits coupling enzyme system, counter-screen for aldolase hits; coupling enzyme system counterscreen, AmpLite Red fluorescence; activity change, negative = inhibition, % at 58.2 µM, hits read low; hit rate 0.67% among 290,000; AID 2472; in the data active = activity change below about -30%; also: % is scaled to controls: 0 for no effect and ±100 for the full control effect
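Fluorescence at 525 nm excitation and 598 nm emission measured inhibition of the coupled detection system without aldolase. Compounds (at 57.5 uM final) were preincubated 10 min at room temperature with coupling enzyme reagent before a 20 min substrate/AmpLite Red step.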
KDM4E inh: blocks human JMJD2E demethylase activity | JMJD2E catalytic domain, FDH-coupled NADH fluorescence (FDH is formaldehyde dehydrogenase) | Potency, µM (series often up to 57.1 µM), inactives show at the highest dose activity change, negative = inhibition, usual class: inhibitors | hit rate 1.6% among 230,000; active = well fitted inhibition curve with a large enough effect, not every such curve was filed as active; inconclusive = small, poorly fitted or top-dose-only effect, or another doubt; inactive = no such curve, though single readings can be large or run the other way;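 also: potency is read from the fitted curve at half-maximal effect; 0% = wells with enzyme and -100% = buffer wells without enzyme; nearly all actives have a fitted effect of over 50% in size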
Target sequence (B2RXH2 1-337 limits assumed): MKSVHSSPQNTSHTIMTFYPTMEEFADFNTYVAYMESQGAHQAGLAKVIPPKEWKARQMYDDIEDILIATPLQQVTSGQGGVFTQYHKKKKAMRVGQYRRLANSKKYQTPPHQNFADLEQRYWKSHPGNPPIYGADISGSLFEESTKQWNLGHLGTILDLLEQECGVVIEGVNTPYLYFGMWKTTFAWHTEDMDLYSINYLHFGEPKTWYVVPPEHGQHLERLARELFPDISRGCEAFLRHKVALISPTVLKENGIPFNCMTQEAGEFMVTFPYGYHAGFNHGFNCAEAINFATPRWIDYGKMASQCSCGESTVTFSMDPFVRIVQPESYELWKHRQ
HTT ATP protect: cytoprotection in Huntington HTT-Q103 PC12 cell model; PC12 HTT-Q103 induced, cytoprotection, ATP luminescence, 40 h; hit rate 0.14% among 230,000; Potency, µM (top dose mostly 56.4 µM), without a hit: cytoprotection (ATP increase), hits mostly activators; AID 1471; also: potency is read from the fitted curve at half-maximal effect; % of control where 0% means no effect; nearly all actives have a fitted effect of over 45% in size
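Cells were plated at 1500 per well in phenol red-free DMEM with 5% equine and 5% calf serum. Tebufenozide (100 nM final) and compounds were added, then ATPlite reagent, and luminescence was read.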
HTT aggregate: reduces HttQ103-GFP aggregates in PC12 cells | AID 1688 | Potency, µM (series often up to 46.1 µM), for inactives: top-dose activity change, negative = inhibition, most hits filed as inhibitors | PC12 HttQ103-GFP aggregates, Acumen cytometry, 40 h | hit rate 1.1% among 220,000; also: potency is read from the fitted curve at half-maximal effect; % is scaled to controls: 0 for no effect and ±100 for the full control effect; nearly all actives have a fitted effect of over 60% in size
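Ecdysone-promoter PC12 model expressing HTT exon 1 Q103 fused to GFP, induced by tebufenozide at 100 nM final. Compounds titrated; aggregates sized 1–25 µm scored on a 488 nm laser cytometer.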
Numbers without * were called inactive; ? = inconclusive; . = no result given; ! = a repeat was not active; [ ] = dose if it differs, or a comment. Unless noted, calls follow the shape of the dose curve; as a rule, active = well fitted curve in the direction sought with a large enough effect; inconclusive = small, poorly fitted or top-dose-only effect, or another doubt; inactive = no such curve, though single readings can be large; an effect the other way counts as inactive or inconclusive.

SMILES	VDR inhibitor	RGS12 GoLoco inh	Coupling enz	KDM4E inh	HTT ATP protect	HTT aggregate
C#CCOCCOCCOCCNc1nc(N2CCN(C(=O)[C@H]([C@@H](C)CC)n3cc([C@@H](N)CO)nn3)CC2)nc(N2CCN(C(=O)[C@H](CCCCN)n3cc([C@@H](N)C(C)CC)nn3)CC2)n1 (some centres undefined)	-21%	4%	3	-1%	-1%[10 µM]	2%[9.22 µM]
Cc1ccc(NC(=S)Nc2ccc3nc(-c4ccccn4)c(-c4ccccn4)nc3c2)cc1C	-20%	9%	-53*	?	-1%[0.074 µM]	24%
O=C(CCS(=O)(=O)c1cccs1)Nc1ccc(C(=O)Nc2ccccc2F)cc1	-11%	.	.	.	.	.
O=C(c1cc(-c2ccc(Br)cc2)n[nH]1)N1CCN(C(=O)c2ccccc2Br)CC1	13%	.	2	.	.	.
COc1ccc(-n2nnc3c(SC(C(C)=O)C(=O)N(C)C)ncnc32)cc1 (centres undefined)	7.1µM*	.	.	.	.	.
COc1ccccc1NS(=O)(=O)c1cc(NC(=S)NCCN2CCOCC2)ccc1N1CCOCC1	79µM*	-10%	-2	-19%	-42%[10 µM]	?
O=C1COC(c2ccccc2O)=NN1CCCN1CCCC1	.	7%[14.2 µM]	.	.	3%[10 µM]	.
Cc1nc(NCc2ccco2)c(C#N)c2c1COC(C)(C)C2	2%	9%	3	?	-14%	3%
N=c1ccn(Cc2ccc(Cl)c(Cl)c2)cc1	-2%	4%	2	1%	-93%[0.074 µM]	2µM*
C[C@@H](N)C(=O)O	3%	8%	-1	2%	-4%	-1%
CS(=O)(=O)C1=NSC2=NC(=O)/C(=C\c3ccc(OS(=O)(=O)c4ccccc4)cc3)C(=N)N21	35µM*	.	.	.	.	.
CC(C)NC(=O)N1CCCC2(CCN(C(=O)c3ccncc3)CC2)C1	2%	6%	0	.	-5%	.
O=C(c1ccc(=O)oc1)N1CCCc2ccccc21	28%	90%	-3	14µM*	-9%[0.074 µM]	16%
CCN(CC)C(=O)c1sc(NC(=O)Cc2cccs2)c(C#N)c1C	20%	1%	0	5%	-17%[10 µM]	-14%
CC(C)(C=O)C1=CC(=O)c2ccccc2C1=O	45µM*	-13%	-63*	4%	-45%[10 µM]	?
O=C(NNC(=O)c1cccnc1SCc1cccc([N+](=O)[O-])c1)c1ccccn1	-8%	8%	-1	10µM*	2%[10 µM]	?
COc1ccc(NC(=O)C2CCCN(S(=O)(=O)c3ccc(F)cc3)C2)cc1 (centres undefined)	-5%	.	.	.	.	.
C=CCOC(=O)C(=O)/C=C/c1ccc2c(c1)Cc1ccccc1-2	22µM*	3%	-3	3%	27%[10 µM]	22%[9.22 µM]
COc1ccccc1-c1cncnc1Nc1ccccc1	28µM*	-8%	0	.	?	.
O=C(O)CCNc1ccc2c(c1)OCCO2	14%	-10%	-41*	4%	-27%	?
CCOC(=O)c1c[nH]c(=S)n(-c2ccccc2)c1=O	-9%	.	.	.	.	.
O=C(NCCO)c1ccc2nc(-c3ccco3)c(-c3ccco3)nc2c1	35µM*	-11%	-47*	?	-1%	-12%
c1nc(NC2CC2)c2cc(-c3ccoc3)ccc2n1	40µM*	25%	2	.	-44%	.
CCOc1ccc(C(=S)NC2CCCCC2)cc1	-16%	-9%	1	5%	-47%	-3%
CCOc1ccc(C(=O)NCCc2ccc3c(c2)OCCO3)cc1	5%	6%	1	-16%	.	5µM*
SMILES	VDR inhibitor	RGS12 GoLoco inh	Coupling enz	KDM4E inh	HTT ATP protect	HTT aggregate
COC(=O)C/C=C\[C@@H](C)[C@@H](/C=N\O[C@@H](C)CN1CCCCc2nc(C)c(C)cc21)OC	.	.	-2	.	2%[10 µM]	.
CCCC[C@@H](C=O)NC(=O)[C@H](CC(C)C)NC(=O)OCc1ccccc1	35µM*	-1%	.	.	-98%	.
CN(C)c1ccc(-c2nccc(NCc3cccs3)n2)cc1	-20%	-3%	0	.	-266%	.
CCCCSCCCNC(=S)Nc1ccccc1C	4%	-1%	0	7%	-12%	22µM*
Cc1cccc(CNc2ncnc3ccc(-c4ccoc4)cc23)c1	20µM*!	12%	6	?	?	.
CCOc1ccc(S(=O)(=O)N2CCN=C2c2ccccc2)c(C)c1C	-7%	.	.	.	.	.
CCOC(=O)C1=C(C)NC(C)=C(C(=O)OCC)C1c1c(F)c(F)c(F)c(F)c1F	-6%	.	.	.	.	.
Nc1cc2nc3ccccc3oc-2cc1=O	?	23%	-25	13µM*	-5%[10 µM]	-28%[9.22 µM]
O=C(O)CC(CCc1ccccc1)OC1OC(CO)C(O)C(O)C1O (centres undefined)	-4%	2%	1	25µM*	9%[10 µM]	7%[9.22 µM]
O=C(C[n+]1ccccc1)c1ccc(-c2ccccc2)cc1	-7%	4%	-1	?	?	-11%
CC(=NNC(=S)Nc1ccccc1Cl)c1ccccn1	-29%	.	.	.	.	.
COc1ccc(-c2ccc(C(c3c(C)[nH][nH]c3=O)c3c(C)[nH][nH]c3=O)o2)c([N+](=O)[O-])c1	?	-5%	-49*	38%	14%	-8%
CNc1cccccc1=S	?	-32%	6	25µM*	-12%	18%
COc1ccc(NC(=O)c2ccc(-c3ccc([N+](=O)[O-])cc3)o2)cc1	11%	-7%	-31*	-20%	-46%	19%
Cc1cccc(C)c1OCc1cc(=O)n2c3c(sc2n1)CCCC3	-15%	.	.	.	.	.
Cc1cccc(NC(=O)CCC(=O)N/N=C/c2cc([N+](=O)[O-])ccc2O)c1	?	63%	-1	10µM*	17%[10 µM]	-28%
